Compound activity: PubChem BioAssay, several laboratories
An excerpt weighted towards active compounds, which were near 7.1% of everything screened.
M1 ag: M1 muscarinic receptor agonists, primary screen, CHO-M1 cells, Fluo-4 calcium, agonist mode; Muscarinic acetylcholine receptor M1; AID 626, 2007; actives 3% (n = 64,000); B-score at 10 µM; Fluo-4 calcium fluorescence; hits give high values;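 active = fluorescence rise, raw or as B-score row- and column-corrected plate score, outside the 99.7% band of its plate's samples, either direction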
Pyk2 oligo antag: antagonists of Pyk2 self-association, primary screen, Q293 cells, FERM NanoBiT luminescence, HTS; hits give low values; AID 1347419, 2020; Protein-tyrosine kinase 2-beta (Homo sapiens), Q14289; actives 0.83% (n = 99,000); z-score (the deposit names both 25 µM and 10 µM);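 active = Z-score of -3 or lower, scaled per plate to the spread of control and sample wells; inactive = z-score above -3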;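 also: negative z-score means lost luminescence so less FERM oligomerization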
Cav32 inh: Cav3.2 calcium influx blockers – cell-based, Fluo-4 calcium fluorescence, FDSS, MLSMR library, primary screen. B-score at 10 µM. actives 4% (n = 100,000). Cav3.2-expressing cells; hits give low values;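 active = single-dose well whose peak fluorescence ratio is a statistical outlier from its plate by either plate-standardised score or position-corrected B-score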
M1 antagonist: antagonists of rat M1 muscarinic receptor; Muscarinic acetylcholine receptor M1 (Rattus norvegicus), P08482; CHO-M1 cells, Fluo-4 calcium, ACh EC80 antagonist mode; hits give low values; B-score at 10 µM; actives 3.4% (n = 64,000); AID 628, 2007;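 active = calcium fluorescence response, raw or row-and-column corrected B-score, differing from the plate sample mean either way at a set confidence level, mostly lower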
M1 antag confirm: rat M1 muscarinic receptor antagonists, confirmation, CHO cells, Fluo-4 calcium, duplicate. shares compounds with M1 antagonist. ACh EC80 antagonism; hits give low values. calcium response (max-min fluorescence) at 10 µM. actives 43% (n = 1,700). AID 677, 2007;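 active = calcium response below the same-plate mean of wells given acetylcholine alone at its 80%-effect dose, minus 3 SD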;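 also: raw fluorescence intensity difference in arbitrary instrument units and not normalized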
mGluR4 antag: human mGluR4 response to M1 antagonist hits, M1 allosteric modulator project, cell-based, antagonist mode, secondary assay 1; shares compounds with M1 antagonist; actives 0.9% (n = 1,700); CHO-mGluR4 calcium flux, Fluo-4 fluorescence, glutamate EC80; hits give low values; fluorescence response (max-min) at 10 µM; AID 678, 2007;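 active = fluorescence response below the plate's average for near-maximal glutamate wells, less 3 SD of those wells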;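 also: raw unnormalized fluorescence span taken in the window right after glutamate addition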
Active calls of the source: *.

For S=c1[nH]nc(Cc2ccccc2)n1Cc1ccco1 the results were M1 ag 0.768, Pyk2 oligo antag 0.12, Cav32 inh -0.0413, M1 antagonist -13.1*, M1 antag confirm 51.7* and mGluR4 antag 240.
C=C(C)c1sc(-c2ccc(Cl)cc2)nc1C was read as Cav32 inh 0.958.
For COC(=O)C(Cc1ccccc1)NS(=O)(=O)c1ccc(F)cc1Br (centres undefined) the results were Cav32 inh -0.198.
O=C1OC(N2CCN(C(=O)c3ccco3)CC2)c2ccccc21 (centres undefined) was read as M1 ag -0.0188, Pyk2 oligo antag 0.06, Cav32 inh 0.849, M1 antagonist -3.8*, M1 antag confirm 609 and mGluR4 antag 247.
Screening CC(=O)Nc1ccc(S(=O)(=O)N2CCN(c3nc(NC4CCCC4)c4ccccc4n3)CC2)cc1 returned M1 ag 0.169, Pyk2 oligo antag -3.01*, Cav32 inh 0.0656, M1 antagonist -2.81*, M1 antag confirm 514* and mGluR4 antag 239.
COC(=O)C1=C(C)N(CCCC(=O)O)C(=O)NC1c1cccc(OC)c1 (centres undefined) was read as Cav32 inh 0.459.
`Fc1ccc(Cn2c(SCc3ccc(F)c(C(F)(F)F)c3)nnc2C(F)(F)F)cc1` gave Pyk2 oligo antag 0.62 and Cav32 inh -3.16.
Screening Cc1cccn2c(=O)c3cc(C(=O)NC(C)c4ccccc4)c(=N)n(CCCn4ccnc4)c3nc12 (centres undefined) returned M1 ag -0.665, M1 antagonist -2.91*, M1 antag confirm 317* and mGluR4 antag 200.
COC(=O)c1[nH]c2ccc(C)cc2c1NC(=O)CCN1CCN(C2CCCCC2)CC1 was read as M1 ag 0.92, Cav32 inh 0.508, M1 antagonist -11.9*, M1 antag confirm 98.8* and mGluR4 antag 204.
Screening CCOC(=O)c1cccc(NC(=O)c2c(NCc3ccccc3)[nH]c(=O)[nH]c2=O)c1 returned Cav32 inh -0.414.
Screening COc1ccccc1C1CC(c2ccccc2)Nc2ncnn21 (centres undefined) returned M1 ag -0.0193, Pyk2 oligo antag 0.13, Cav32 inh -0.568 and M1 antagonist -0.0726.
`Clc1ccccc1OCCCCN1CCCC1` gave M1 ag -0.895, Pyk2 oligo antag -0.33, Cav32 inh 0.35, M1 antagonist -1.71*, M1 antag confirm 454 and mGluR4 antag 186.
Screening CCCCNS(=O)(=O)c1ccc2nc(SCC(=O)Nc3sccc3C#N)[nH]c2c1 returned M1 ag 0.58, Pyk2 oligo antag -3.72*, Cav32 inh -3.53*, M1 antagonist -3.09*, M1 antag confirm 523 and mGluR4 antag 204.
`COc1ccc(/C(C)=N/OCC(=O)N2CC3(C)CC2CC(C)(C)C3)cc1` (centres undefined) gave Pyk2 oligo antag 0.2.
Cc1cc(Br)ccc1NC(=O)CN1C(=O)C2C3CC(c4ccccc4)C(C3)C2C1=O (centres undefined) was read as Pyk2 oligo antag -1.38.
`Cc1[nH]ccc(=O)c1OC1OC(CO)C(O)C(O)C1O` (centres undefined) gave Cav32 inh 1.26.
Screening CCn1c(CNC(=O)c2ccco2)nnc1SCC(=O)Nc1cc(C(F)(F)F)ccc1Cl returned M1 ag 0.262, Pyk2 oligo antag -0.25, Cav32 inh -4.48*, M1 antagonist -1.16*, M1 antag confirm 659 and mGluR4 antag 184.
`C=CCOc1ccc(CNc2nccs2)cc1OC` gave Pyk2 oligo antag 0.21 and Cav32 inh 0.0847.
Brc1ccc(-c2noc3c2-c2nc(-c4ccccc4)sc2CC3)cc1 was read as Cav32 inh 0.981.
For COC(=O)C1=C(C)NC(=O)NC1c1cn(-c2ccccc2)nc1-c1cccs1 (centres undefined) the results were M1 ag -1.12, Pyk2 oligo antag -0.36, Cav32 inh -1.35, M1 antagonist -2.69*, M1 antag confirm 429 and mGluR4 antag 203.
Screening Cc1ccc2nc3c(cc(C(=O)NCc4ccccc4)c(=N)n3CCCn3ccnc3)c(=O)n2c1 returned M1 ag 0.181, M1 antagonist -4.22*, M1 antag confirm 372 and mGluR4 antag 229.
For COc1cccc(-c2nnc(SCC(=O)N3CCCc4ccccc43)o2)c1 the results were M1 ag 0.447, Pyk2 oligo antag 0.45 and M1 antagonist -0.466.
Screening COc1ccc(NC(=O)C2CCCCN2CC(=O)OCc2ccccc2)cc1OC (centres undefined) returned M1 ag -1.04, Pyk2 oligo antag -0.12, Cav32 inh -0.666, M1 antagonist -2.74*, M1 antag confirm 610 and mGluR4 antag 210.
`O=C(CSCc1cnn(-c2ccccc2)c1-n1cccc1)NCCN1CCOCC1` gave M1 ag -0.0795, Pyk2 oligo antag 1.88, Cav32 inh 0.527, M1 antagonist -2.73*, M1 antag confirm 520* and mGluR4 antag 160.
Screening CCC(C)(C)NC(=O)C(c1ccc(OC)cc1)N(Cc1ccco1)C(=O)CCC(=O)Nc1cc(C)on1 (centres undefined) returned Pyk2 oligo antag 0.05 and Cav32 inh -0.00626.
Cc1ccc(Cn2nnc3c(=O)n(Cc4cccc(C)c4)cnc32)cc1 was read as M1 ag -1.18, Pyk2 oligo antag 0.39, Cav32 inh -3.07, M1 antagonist -3.42*, M1 antag confirm 481* and mGluR4 antag 205.
Screening COc1ccc(/C(CC2(O)C(=O)Nc3ccccc32)=N\O)cc1 (centres undefined) returned M1 ag 0.366, Pyk2 oligo antag 0.77, Cav32 inh 0.58, M1 antagonist -2.52*, M1 antag confirm 585 and mGluR4 antag 233.
`CCc1ccc2nc(NC3=NCN(CCCN4CCOCC4)CN3)nc(C)c2c1` gave M1 ag -0.982, M1 antagonist -3.74*, M1 antag confirm 344* and mGluR4 antag 182.
For O=C1C=C(c2ccc(F)nc2)CCC1 the results were Cav32 inh -0.0333.
For O=C(c1ccco1)N1CCN(CCCCN2C(=O)c3ccccc3C2=O)CC1 the results were M1 ag -0.474, Pyk2 oligo antag 2.02, Cav32 inh 0.356, M1 antagonist -1.36*, M1 antag confirm 637 and mGluR4 antag 227.
